Test [1] in a line: ACEA_ER_80hr: ACEA Biosciences xCELLigence Real-Time Cell Analysis on Estrogen Receptor Agonism for Proliferation (AID 2282667; active = hit-call score of the fitted dose curve at least 0.9, where 1 is the maximum). Particulars: T47D proliferation, impedance (xCELLigence), 80 h. Put shortly: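 T47D human breast cells were seeded on electrode plates, monitored overnight, then exposed continuously to compounds in eight-point 1:4 dilutions from 100 uM (max 0.5% DMSO). Impedance-based growth was read at 80 h, fitted upward relative to DMSO.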

Test [2] can be described thus: ATG_CRE_CIS: Attagene CIS-FACTORIAL HepG2 Assay for human cAMP Responsive Element (CRE) binding protein 3 (AID 2282926). Particulars: HepG2 CRE cis-reporter, Attagene multiplexed mRNA; actives raise or lower the signal. A digest of the protocol: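 Capillary electrophoresis of 6-FAM-labelled, HpaI-digested PCR products quantified reporter transcripts. These came from HepG2 transiently transfected with cis-element reporters and exposed to test chemicals for 24 hours, with DMSO defining baseline activity.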

For test [3], the target named is CCAAT/enhancer-binding protein beta (Homo sapiens) (UniProt P17676). Put plainly: ATG_C_EBP_CIS: Attagene CIS-FACTORIAL HepG2 Assay for human CCAAT/Enhancer Binding Protein (C/EBP) beta (AID 2282927). Particulars: HepG2 Attagene cis-factorial transcription factor reporter; actives raise or lower the signal. Put shortly: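 HepG2 transiently transfected with multiplexed reporter units under cis-regulatory promoters reporting endogenous C/EBPb activity. After 24 h exposure, reporter mRNA assayed by RT-PCR, fluorescent labelling, HpaI digestion and capillary electrophoresis; bidirectional fitting versus DMSO.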

Test [4] in a line: ATG_CMV_CIS: Attagene CIS-FACTORIAL HepG2 Assay for human CMV (Internal Marker) (AID 2282928).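 Also: endpoint acts as a background internal control marker rather than a target.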 Particulars: HepG2 CMV promoter reporter, transcription factor profiling; actives raise or lower the signal. A digest of the protocol:
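Reporter transcripts from transfected HepG2 cells are isolated after 24 h of chemical dosing, reverse-transcribed and amplified. Fragments labeled with 6-FAM are cut with HpaI and quantified by capillary electrophoresis; DMSO defines baseline.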

Test [5] is described as follows: ATG_DR4_LXR_CIS: Attagene CIS-FACTORIAL HepG2 Assay for human Liver X Receptor (LXR), DR4 submotif (AID 2282929). Particulars: HepG2 Attagene DR4 cis-reporter, mRNA transcription; actives raise or lower the signal. Put shortly: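 HepG2 cells were transiently transfected with multiple cis-regulated reporter units and dosed for 24 hours. The DR4 reporter mRNA was quantified by RT-PCR, 6-FAM labelling and capillary electrophoresis. Bidirectional fits used DMSO as baseline.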

Test [6] can be described thus: ATG_AP_1_CIS: Attagene CIS-FACTORIAL HepG2 Assay for human Activator Protein 1 (AP-1) (AID 2282931). Particulars: HepG2 Attagene cis-factorial AP-1 reporter mRNA; actives raise or lower the signal. Put shortly:
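HepG2 cells transiently transfected with cis-element-driven reporter transcription units, dosed for 24 hours. Reporter mRNA measured by RT-PCR, 6-FAM labelling, HpaI digestion and capillary electrophoresis. Bidirectional fitting against DMSO baseline.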

Test [7] in a line: ATG_AP_2_CIS: Attagene CIS-FACTORIAL HepG2 Assay for human Activator Protein 2 (AP-2) (AID 2282932). Particulars: HepG2 AP-2 cis-reporter, Attagene transcription factor profiling; actives raise or lower the signal. A digest of the protocol: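 Read-out: fluorescent reporter mRNA via RT-PCR and capillary electrophoresis, 24 h post-dose in transiently transfected HepG2. Endogenous factors drive cis-promoter reporters; gain or loss of signal fitted bidirectionally against DMSO.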

The nature of test [8]: ATG_BRE_CIS: Attagene CIS-FACTORIAL HepG2 Assay for human Bone Morphogenetic Protein (BMP) Response Element (BRE) (AID 2282933). Particulars: HepG2 BMP response element reporter, Attagene transcription factor profiling; actives raise or lower the signal. A digest of the protocol: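 Multiplexed cis-reporter assay, HepG2, 24 h exposure. mRNA from reporter units quantified via RT-PCR/CE; DMSO baseline; bidirectional curve fit.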

Test [9] has as its target Retinoic acid receptor alpha (Homo sapiens) (UniProt P10276). Put plainly: ATG_DR5_RAR_CIS: Attagene CIS-FACTORIAL HepG2 Assay for human Retinoic Acid Receptor Alpha (RARE), DR5 submotif (AID 2282934).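 As to AC50: reporter responds to endogenous RAR alpha beta and gamma in HepG2 not RARA alone.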 Particulars: HepG2 Attagene cis-factorial RARE DR5 reporter, mRNA; actives raise or lower the signal. Put shortly: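 HepG2 cells transiently transfected with multiplexed reporter units; DR5 cis-element drives reporter through endogenous transcription factors. After 24 h dosing, reporter mRNA quantified by RT-PCR, fluorescent labeling, HpaI digestion and capillary electrophoresis; bidirectional fitting versus DMSO.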

Test [10] addresses Transcription factor E2F1 (Homo sapiens) (UniProt Q01094). Put plainly: ATG_E2F_CIS: Attagene CIS-FACTORIAL HepG2 Assay for human E2F Transcription Factor 1 (AID 2282935). Particulars: HepG2 Attagene cis-reporter, E2F reporter RNA transcripts; actives raise or lower the signal. A digest of the protocol:
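Transient MRTU transfection of HepG2; 24 h compound exposure; RNA → oligo(dT) RT → PCR → FAM label → HpaI cut → CE fluorescence. Gain/loss of signal fit against DMSO.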

A short description of test [11]: ATG_E_Box_CIS: Attagene CIS-FACTORIAL HepG2 Assay for human Enhancer Box (E-box) (AID 2282936). Particulars: HepG2 E-box cis-reporter transcription, actives raise or lower the signal. Put shortly:
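Transiently transfected HepG2, endogenous TF-driven reporters, 24 h dosing. Readout: RT-PCR plus capillary electrophoresis of fluorescent reporter fragments. Gain or loss of signal fitted bidirectionally against DMSO baseline.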

Test [12] is described as follows: ATG_M_61_CIS: Attagene CIS-FACTORIAL HepG2 Assay for M61 Transcription Factor (Internal Marker) (AID 2282937). Particulars: HepG2 Attagene CIS-FACTORIAL M61 internal marker reporter; actives raise or lower the signal. A digest of the protocol:
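HepG2 cells transiently transfected with multiplexed cis-promoter reporter units reporting endogenous transcription factor activity, measured 24 h after dosing. Reporter mRNA quantified by RT-PCR and capillary electrophoresis; bidirectional fit against DMSO baseline.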

A short description of test [13]: ATG_EGR_CIS: Attagene CIS-FACTORIAL HepG2 Assay for human Early Growth Response 1 (EGR1) (AID 2282938). Particulars: HepG2 Attagene CIS-FACTORIAL EGR reporter mRNA; actives raise or lower the signal. Put shortly:
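HepG2 cells transiently transfected with cis-element-driven multiplexed reporter units, dosed for 24 h. EGR1-element reporter mRNA quantified by RT-PCR, 6-FAM labelling, HpaI digestion and capillary electrophoresis; bidirectional fit versus DMSO.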

The nature of test [14]: ATG_M_19_CIS: Attagene CIS-FACTORIAL HepG2 Assay for M19 Transcription Factor (Internal Marker) (AID 2282939). Particulars: HepG2 Attagene CIS-FACTORIAL M19 internal marker reporter; actives raise or lower the signal. A digest of the protocol:
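Signals come from fluorescence of labelled reporter-specific PCR fragments resolved by capillary electrophoresis, following 24 h treatment of HepG2 cells transfected with cis-promoter reporter units; activity was fitted in both directions relative to DMSO.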

A short description of test [15]: ATG_ERE_CIS: Attagene CIS-FACTORIAL HepG2 Assay for Estrogen Response Element (ERE) (AID 2282940). Particulars: HepG2 ERE cis-reporter, Attagene RNA transcript; actives raise or lower the signal. Put shortly:
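Fluorescence of capillary-separated, FAM-labelled reporter cDNA fragments indicates reporter mRNA levels in HepG2 cells exposed to chemicals for 24 h. Transient transfection with cis-regulated units; data fitted in both directions against DMSO.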

Test [16] has as its target Hepatocyte nuclear factor 3-beta (Homo sapiens) (UniProt Q9Y261). Put plainly: ATG_FoxA2_CIS: Attagene CIS-FACTORIAL HepG2 Assay for human Forkhead box A2 (FOXA2) (AID 2282942). Particulars: HepG2 cis-reporter transcription factor activity, 24 h; actives raise or lower the signal. Put shortly:
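HepG2 transiently transfected with a multiplexed cis-promoter reporter library read endogenous FOXA2 activity. After 24 h compound exposure, reporter mRNA was quantified by RT-PCR, HpaI digestion and capillary electrophoresis. Bidirectional fit against DMSO.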

A short description of test [17]: ATG_FoxO_CIS: Attagene CIS-FACTORIAL HepG2 Assay for human Forkhead box O (FoxO) (AID 2282943). Particulars: HepG2 Attagene cis-reporter, FoxO element, mRNA; actives raise or lower the signal. Put shortly:
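HepG2 cells transiently transfected with cis-element-driven reporter units report endogenous FoxO activity. After 24 h chemical exposure, reporter mRNA quantified by RT-PCR, fluorescent labeling, HpaI digestion and capillary electrophoresis; bidirectional fit versus DMSO.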

Test [18] concerns the target Aryl hydrocarbon receptor (Homo sapiens) (UniProt P35869). Put plainly: ATG_Ahr_CIS: Attagene CIS-FACTORIAL HepG2 Assay for human Aryl Hydrocarbon Receptor (Ahr) (AID 2282930). Particulars: HepG2 AhR cis-factorial reporter transcription; actives raise or lower the signal. Put shortly:
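HepG2 cells transiently transfected with cis-element-driven multiplexed reporter units; endogenous AhR activity read as reporter mRNA 24 h after dosing, via RT-PCR, 6-FAM labelling, HpaI digestion and capillary electrophoresis. Bidirectional fit relative to DMSO.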

The nature of test [19]: ATG_Ets_CIS: Attagene CIS-FACTORIAL HepG2 Assay for human Erythroblast Transformation Specific (ETS) (AID 2282941). Particulars: HepG2 ETS cis-reporter transcription, actives raise or lower the signal. A digest of the protocol: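 Bidirectional fit versus DMSO of reporter mRNA signal, detected by RT-PCR and capillary electrophoresis in HepG2 cells transiently transfected with cis-element reporters and dosed 24 h.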

A short description of test [20]: ATG_GATA_CIS: Attagene CIS-FACTORIAL HepG2 Assay for human GATA Binding Protein (AID 2282944). Particulars: HepG2 GATA cis-element reporter, Attagene multiplex mRNA; actives raise or lower the signal. A digest of the protocol:
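After transfecting HepG2 cells with multiple cis-regulated reporter units, chemicals are dosed for 24 h; isolated RNA undergoes RT-PCR and fluorescent labeling before capillary electrophoresis, with activity expressed against DMSO.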

Inconclusive results are not listed. Calls of active or inactive are those of the source. The calls were made as follows, unless noted: active = hit-call score of the fitted dose curve at least 0.9, where 1 is the maximum; inactive = score below 0.9.

Chain of Aryl hydrocarbon receptor (Homo sapiens) (P35869 whole entry, looked up): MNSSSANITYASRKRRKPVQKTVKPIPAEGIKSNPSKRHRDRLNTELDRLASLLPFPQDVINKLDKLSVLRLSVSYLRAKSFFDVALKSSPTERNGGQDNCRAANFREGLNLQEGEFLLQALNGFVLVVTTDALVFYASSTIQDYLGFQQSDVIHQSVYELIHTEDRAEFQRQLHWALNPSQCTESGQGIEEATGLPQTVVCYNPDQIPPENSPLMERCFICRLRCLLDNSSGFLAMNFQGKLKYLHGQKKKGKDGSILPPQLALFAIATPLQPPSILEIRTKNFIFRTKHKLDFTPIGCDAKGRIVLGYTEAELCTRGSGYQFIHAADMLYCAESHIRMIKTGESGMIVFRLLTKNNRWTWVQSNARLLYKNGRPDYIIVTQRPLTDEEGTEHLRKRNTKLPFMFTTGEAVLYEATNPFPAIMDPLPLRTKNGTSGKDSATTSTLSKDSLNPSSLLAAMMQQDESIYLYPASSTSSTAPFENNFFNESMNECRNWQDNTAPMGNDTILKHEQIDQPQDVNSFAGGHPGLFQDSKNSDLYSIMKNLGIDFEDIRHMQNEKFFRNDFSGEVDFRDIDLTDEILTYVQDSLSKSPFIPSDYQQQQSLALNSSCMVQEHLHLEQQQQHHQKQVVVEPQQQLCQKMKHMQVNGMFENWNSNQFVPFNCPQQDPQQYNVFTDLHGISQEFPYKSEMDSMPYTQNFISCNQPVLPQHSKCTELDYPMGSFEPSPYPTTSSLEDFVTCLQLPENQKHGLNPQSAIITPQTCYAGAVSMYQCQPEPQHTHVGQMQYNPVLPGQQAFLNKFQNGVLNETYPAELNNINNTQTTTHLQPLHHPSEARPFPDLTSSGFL
Chain of Transcription factor E2F1 (Homo sapiens) (Q01094 whole entry, looked up): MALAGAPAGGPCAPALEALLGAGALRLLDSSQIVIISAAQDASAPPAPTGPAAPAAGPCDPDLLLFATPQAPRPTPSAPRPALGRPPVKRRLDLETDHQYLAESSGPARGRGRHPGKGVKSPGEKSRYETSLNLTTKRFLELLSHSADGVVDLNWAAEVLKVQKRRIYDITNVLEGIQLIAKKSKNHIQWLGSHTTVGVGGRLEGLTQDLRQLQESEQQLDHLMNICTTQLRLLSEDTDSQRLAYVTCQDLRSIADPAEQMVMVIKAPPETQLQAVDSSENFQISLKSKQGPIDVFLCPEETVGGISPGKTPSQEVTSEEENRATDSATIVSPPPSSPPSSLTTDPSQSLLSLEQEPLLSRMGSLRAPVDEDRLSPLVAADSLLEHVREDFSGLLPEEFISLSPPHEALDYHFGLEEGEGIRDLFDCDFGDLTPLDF
Chain of Hepatocyte nuclear factor 3-beta (Homo sapiens) (Q9Y261 whole entry, looked up): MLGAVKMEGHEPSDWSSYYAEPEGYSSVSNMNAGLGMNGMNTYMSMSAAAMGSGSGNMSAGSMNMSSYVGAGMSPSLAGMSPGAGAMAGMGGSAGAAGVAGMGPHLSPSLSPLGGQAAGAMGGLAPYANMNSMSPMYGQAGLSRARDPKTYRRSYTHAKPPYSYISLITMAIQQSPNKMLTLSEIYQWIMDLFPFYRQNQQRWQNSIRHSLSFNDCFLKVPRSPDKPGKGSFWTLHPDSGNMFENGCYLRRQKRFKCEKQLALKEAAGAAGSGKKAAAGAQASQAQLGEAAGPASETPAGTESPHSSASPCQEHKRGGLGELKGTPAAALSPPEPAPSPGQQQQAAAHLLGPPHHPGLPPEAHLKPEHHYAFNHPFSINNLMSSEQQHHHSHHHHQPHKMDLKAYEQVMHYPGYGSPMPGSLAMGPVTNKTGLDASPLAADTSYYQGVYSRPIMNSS
Chain of CCAAT/enhancer-binding protein beta (Homo sapiens) (P17676 whole entry, looked up): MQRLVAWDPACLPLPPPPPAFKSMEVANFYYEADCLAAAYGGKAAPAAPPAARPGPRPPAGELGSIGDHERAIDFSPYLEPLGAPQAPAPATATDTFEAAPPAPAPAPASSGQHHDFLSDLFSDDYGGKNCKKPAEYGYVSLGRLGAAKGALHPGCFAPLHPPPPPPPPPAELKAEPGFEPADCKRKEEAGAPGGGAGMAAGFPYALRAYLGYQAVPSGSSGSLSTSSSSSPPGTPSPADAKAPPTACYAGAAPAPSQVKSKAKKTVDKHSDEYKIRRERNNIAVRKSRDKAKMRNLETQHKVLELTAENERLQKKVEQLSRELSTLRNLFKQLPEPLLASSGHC
Chain of Retinoic acid receptor alpha (Homo sapiens) (P10276 whole entry, looked up): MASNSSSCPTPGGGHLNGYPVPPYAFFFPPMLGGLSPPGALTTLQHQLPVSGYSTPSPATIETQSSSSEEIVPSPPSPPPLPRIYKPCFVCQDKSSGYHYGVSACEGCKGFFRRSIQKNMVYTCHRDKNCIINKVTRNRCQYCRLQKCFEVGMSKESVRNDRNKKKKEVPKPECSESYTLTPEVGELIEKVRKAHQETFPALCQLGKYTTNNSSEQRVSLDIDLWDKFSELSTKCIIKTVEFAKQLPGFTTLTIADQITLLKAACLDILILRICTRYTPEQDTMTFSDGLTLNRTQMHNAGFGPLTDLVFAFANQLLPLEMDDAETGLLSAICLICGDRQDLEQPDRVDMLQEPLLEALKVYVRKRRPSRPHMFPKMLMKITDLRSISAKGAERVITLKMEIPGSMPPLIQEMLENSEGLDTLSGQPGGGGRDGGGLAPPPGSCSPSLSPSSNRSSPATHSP

Regarding `COCCC(=O)OC`, the compound was called inactive in test [1], in test [2], in test [3], in test [4], in test [5] and in [6]. For the same compound, the result in test [7], in test [8], in test [9], in test [10], in test [11] and in [12] was inactive. The compound was called inactive in test [13], in test [14], in [15], in test [16] and in test [17].

As for `CCC/C=C/CO`, the result in test [1], in [2], in test [3], in test [4], in test [5] and in [18] was inactive. Besides, the result in [7], in test [8], in test [9], in [10], in test [11] and in test [12] was inactive. Also, the compound was called inactive in test [13], in [14], in test [19], in test [16], in test [17] and in [20].

With `CCCCCCCC/C=C\CCCCCCCC(=O)OCC(O)CO` (stereo unspecified), the compound was called inactive in test [1], in [2], in test [3], in test [4], in test [5] and in test [18]. The call in test [7], in test [8], in [10], in [11], in test [12] and in test [13] was inactive. Further, the outcome in test [14], in test [15], in [19], in [16] and in [17] was inactive. Further, in [9], the AC50 was 20.5 µM (active).

Regarding `Oc1ccc2c(c1)CCC2`, the result in test [1], in [2], in test [3], in test [4], in test [5] and in test [18] was inactive. Further, the call in test [6], in [8], in [9], in test [10], in [11] and in [12] was inactive. Also, the call in test [13], in [14], in test [19], in test [16], in test [17] and in test [20] was inactive.

Broadly, the AC50 is the concentration giving half of the maximal activity seen.

(Values after PubChem BioAssay (EPA / NIEHS).)
